From PubChem BioAssay (NCATS)
Results filed as inconclusive are left out. The source made the active and inactive calls. The call rests on the fitted dose curve; in most records, active means well fitted curve in the direction sought with a large enough effect; inconclusive means small, poorly fitted or top-dose-only effect, or another doubt; inactive means no such curve, though single readings can be large; an effect the other way counts as inactive or inconclusive.

Tests used:
NIH3T3 = experiment: qHTS assay to identify novel small-molecules to repurpose for Merkel cell carcinoma treatment (AID 1296009); settings: MCC and control cell lines, CellTiter-Glo viability, 72 h; at 44.8 µM (top of the series) unless noted; further: nearly all actives have a fitted effect of over 60% in size
Method in brief: (§1)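 Cell viability, measured as CellTiter-Glo luminescence, was normalized between DMSO and no-cell wells. The cells had been exposed to 8- or 11-point compound dilutions for 72 hr at 37 degree celsius.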

UISO = experiment: as above; settings: MCC and control cell lines, CellTiter-Glo viability, 72 h; series mostly up to 46 µM
Method in brief: as §1

WaGa = experiment: as above; settings: MCC and control cell lines, CellTiter-Glo viability, 72 h; series mostly up to 46 µM
Method in brief: as §1

C33A = experiment: Primary qHTS to identify gynecologic anti-cancer compounds using libraries of approved drugs and bioactive compounds (AID 1345084); settings: Gynecologic cancer cell panel viability, ATPlite luminescence, 48 h; series mostly up to 57.5 µM; further: nearly all actives have a fitted effect of over 55% in size
Method in brief: (§2)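 Five-concentration response, 48 h; readout is ATP-driven luciferase luminescence.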

CAOV3 = experiment: as above; settings: Gynecologic cancer cell panel viability, ATPlite luminescence, 48 h; series mostly up to 57.5 µM
Method in brief: as §2

CASKI = experiment: as above; settings: Gynecologic cancer cell panel viability, ATPlite luminescence, 48 h; series mostly up to 57.5 µM
Method in brief: as §2

Es-2 = experiment: as above; settings: Gynecologic cancer cell panel viability, ATPlite luminescence, 48 h; series mostly up to 57.5 µM
Method in brief: as §2

HeLa = experiment: as above; settings: Gynecologic cancer cell panel viability, ATPlite luminescence, 48 h; series mostly up to 57.5 µM
Method in brief: as §2

Hek293T = experiment: as above; settings: Gynecologic cancer cell panel viability, ATPlite luminescence, 48 h, control line for the selectivity index; series mostly up to 57.5 µM
Method in brief: as §2

JEG-3 = experiment: as above; settings: Gynecologic cancer cell panel viability, ATPlite luminescence, 48 h; series mostly up to 57.5 µM
Method in brief: as §2

Measured: Potency

CCOC(=O)OCC/C(SC(=O)OCC)=C(\C)N(C=O)Cc1cnc(C)nc1N
inactive: all assays above

COC(=O)c1cc(Cl)c(NC(C)=O)cc1OC
inactive: all assays above

CCOC(=O)Cn1cccc1-c1nc(-c2ccc(OC)cc2)c(-c2ccc(OC)cc2)s1
inactive: all assays above

COc1cc(S(N)(=O)=O)cc(C(=O)O)c1OC
inactive: all assays above

COC(=O)/C=C(/C)N
inactive: all assays above

COC(=O)c1cc(Cl)ccc1OC
inactive: all assays above

CC(=O)OCC(=O)[C@@]1(O)[C@H](OC(C)=O)C[C@H]2[C@@H]3CCC4=CC(=O)C=C[C@]4(C)[C@@]3(F)[C@@H](O)C[C@@]21C
inactive: all assays above

COc1ccc(CCC(C)=O)cc1
inactive: all assays above

CCN(CC)CC(=O)OCC(=O)[C@@]1(O)CC[C@H]2[C@@H]3CCC4=CC(=O)CC[C@]4(C)[C@H]3[C@@H](O)C[C@@]21C
inactive: all assays above

CC(C)=CCC/C(C)=C/CC/C(C)=C/CCC(=O)OC/C=C(\C)CCC=C(C)C
inactive: all assays above

CCCc1ncc(C(=O)O)s1
inactive: all assays above

NS(=O)(=O)c1cc(C(=O)NN2C[C@H]3[C@H]4CCC(C4)[C@H]3C2)ccc1Cl
inactive: all assays above

CCOc1ccccc1OCC1CNCCO1 (stereo not given)
inactive: all assays above

O=C1CC2(CCCC2)CC(=O)N1
inactive: all assays above

CCOC(=O)c1ccc(NC(=O)CN2CCCCC2)cc1
inactive: all assays above

CCOC(=O)CN1CCCC1=O
inactive: all assays above

CCN1CCN(c2cc(-c3ccc(F)cc3)c3c(n2)CCCCCC3)CC1
inactive: NIH3T3 inactive [at 17.4 µM] | UISO | WaGa | C33A | CAOV3 | CASKI | Es-2 | HeLa | Hek293T | JEG-3

CN1CCC(=C2c3ccccc3CCc3cccnc32)CC1
inactive: all assays above

C#Cc1ccc(-c2ccccc2F)cc1
inactive: all assays above

NS(=O)(=O)c1ccc(N2CCCCS2(=O)=O)cc1
inactive: all assays above

N#CSCC(=O)O
inactive: all assays above

c1ccc2c(c1)CCc1ccccc1N2
inactive: all assays above

O=C(O)Cn1c(=O)n(Cc2ccc(Br)cc2F)c(=O)c2ccc(Cl)cc21
inactive: all assays above

CC(=O)N(CC(O)CO)c1c(I)c(C(=O)NCCO)c(I)c(C(=O)NCC(O)CO)c1I (stereo not given)
inactive: all assays above

CC(CCc1ccc2c(c1)OCO2)NN (stereo not given)
inactive: all assays above

CC(=O)c1ccc(O)c(C(N)=O)c1
inactive: all assays above

COc1cc(OC)nc(O[C@H](C(=O)O)C(OC)(c2ccccc2)c2ccccc2)n1
inactive: all assays above

O=C1NC(c2ccccc2)(c2ccccc2)C(=O)N1COP(=O)(O)O
inactive: all assays above

CCCCC(O)/C=C(C)/C=C/C=C/C(=O)N1CCCC1=O (stereo not given)
inactive: all assays above

CC(=O)OC[C@H]1O[C@@H](OC(C)=O)[C@H](OC(C)=O)[C@@H]1OC(C)=O
inactive: all assays above

Cc1cccc(C)c1NC(=O)c1ccc(N)cc1
inactive: all assays above

Cc1[nH]cnc1-c1ccc(Cl)cc1
inactive: all assays above

CC(=O)Nc1ccc(S(=O)(=O)Nc2cc(C)on2)cc1
inactive: all assays above

CN1C(=O)CC(C)(c2ccccc2)C1=O (stereo not given)
inactive: all assays above

CSCC[C@H](NC(=O)[C@H](Cc1c[nH]c2ccccc12)NC(=O)CCNC(=O)OC(C)(C)C)C(=O)N[C@@H](CC(=O)O)C(=O)N[C@@H](Cc1ccccc1)C(N)=O
inactive: all assays above

Cn1c(=O)c2c(ncn2CC(=O)O)n(C)c1=O
inactive: all assays above

CN1N=C(C(N)=O)CCC1=O
inactive: all assays above

CO/N=C(\C(=O)O)c1csc(NC(=O)CCl)n1
inactive: all assays above

COCCc1ccccn1
inactive: all assays above

COc1cc(/C=C/C(N)=O)cc(OC)c1OC
inactive: all assays above

O=C(O)/C=C(\CC(=O)O)C(=O)O
inactive: all assays above

OCCCc1ccccc1
inactive: all assays above

Cc1ccc(C(C)OC(=O)C2(C)CCC(C(=O)O)C2(C)C)cc1 (stereo not given)
inactive: all assays above

CCC(CN)=C(c1ccccc1)c1ccccc1
inactive: all assays above

CCCCN(CCCC)C(C(N)=O)c1ccc(OC)cc1 (stereo not given)
inactive: all assays above

O=C(O)c1cn(C2CC2)c2cc(Cl)c(F)cc2c1=O
inactive: all assays above

COc1cc2c(cc1OC)C(=O)CC2
inactive: all assays above
